In PubChem BioAssay (NCI) one finds growth inhibition data, which are given here for 21 molecules.

The panel holds about 79,000 compounds, 15% with a hit somewhere; the sample as a whole holds those more often. Unmarked numbers belong to inactive results. Activity calls are given as the source filed them. Rule as the data show it: active = growth inhibition above about 70%; inactive = the rest. Where a SMILES comes first, the peptide text is derived from it. The star is where a group is joined. Cbz = O=C(OCc1ccccc1)*

The nature of test [1]: NCI Yeast Anticancer Drug Screen. Data for the rad50 strain (AID 155).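 Also: 0% = growth of vehicle-only cultures of the same strain.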 The following applies: S. cerevisiae rad50 strain growth inhibition; at 50.0 µM; stronger effect = higher value. The essentials: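 Yeast carrying a defined DNA repair defect were exposed to test compounds, and growth was compared with vehicle-treated controls to give percent inhibition.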
Test [2] in a line: NCI Yeast Anticancer Drug Screen. Data for the mec2-1 strain (AID 157). The conditions noted are these: S. cerevisiae mec2-1 strain, at 50.0 µM, stronger effect = higher value. The essentials: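 Test agents were screened against the mec2-1 yeast strain, with defined DNA repair or cell cycle alteration. Growth was scored as inhibition against vehicle-only controls.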
Test [3] can be described thus: NCI Yeast Anticancer Drug Screen. Data for the sgs1 mgt1 strain (AID 161).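 Also: 0% = growth of cultures given vehicle only.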 The following applies: S. cerevisiae sgs1 mgt1 strain, at 50.0 µM, stronger effect = higher value. The essentials:
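Inhibition of yeast growth, normalised to vehicle-treated controls, is reported for a strain bearing genetic alterations in DNA damage repair.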

A short description of test [4]: NCI Yeast Anticancer Drug Screen. Data for the cln2 rad14 strain (AID 165).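 Also: 0% = growth equal to vehicle treated cultures.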 The following applies: S. cerevisiae cln2 rad14 strain, at 50.0 µM, stronger effect = higher value. The essentials: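 Growth of compound-exposed yeast (cln2 rad14 genotype) measured and expressed as inhibition relative to vehicle.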
Test [5] can be described thus: NCI Yeast Anticancer Drug Screen. Data for the bub3 strain (AID 167). The conditions noted are these: S. cerevisiae bub3 mutant strain, at 50.0 µM, stronger effect = higher value. The essentials: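 Compounds were applied to a genetically altered yeast strain carrying a cell-cycle control defect. Growth inhibition was scored against vehicle-treated controls.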
The nature of test [6]: NCI Yeast Anticancer Drug Screen. Data for the mlh1 rad18 strain (AID 175). The conditions noted are these: S. cerevisiae mlh1 rad18 strain growth inhibition; at 50.0 µM; stronger effect = higher value. The essentials: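 In this whole-cell yeast screen, a strain with altered DNA damage repair is challenged with compound, and its growth is measured against matched vehicle-treated controls.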

Consider `COc1ccc2c(-c3cc4ccccc4o3)cc(=O)oc2c1`, for which the growth inhibition in test [1] is -6.4%; in test [2] it was -16.9%; in test [3], -21.3%; in test [4] it was 2%; in test [5] it was 3%; in test [6] it was -31.9%.
As for `COc1ccc2ncc(COC(C)=O)c(COC(C)=O)c2c1`, the growth inhibition was -10.9% in test [1]; -9.45% in test [2]; -7.8% in test [3]; 14.7% in test [4]; -12.4% in test [5]; -8.4% in test [6].
Regarding `Cc1ccc(CCOC(=O)Nc2ccccc2)cc1`, the growth inhibition in test [1] was -7.55%; in test [2] it was 6.4%; in test [3], -3.25%; in test [4] it was -13.1%; in test [5], 1.8%; in test [6], 17.2%.
Turning to `COc1ccc2cc(NC(=O)N/N=C\c3ccc(Cl)cc3)ccc2c1`, the growth inhibition in test [1] is 33.2%; in test [2], 8.9%; in test [3], 26.9%; in test [4], 4.4%; in test [5], 27%; in test [6] it was 30.4%.
Take `O=C1OC(c2ccccc2)=CC1Cc1ccccc1` (stereo unspecified): the growth inhibition was 34.9% in test [1]; -2.35% in test [2]; 1.85% in test [3]; 3.4% in test [4]; -3% in test [5]; -8% in test [6].
`COc1cc2nncc(SCc3ccc(Cl)cc3)c2cc1OC`: the growth inhibition is -1% in test [1]; 4.2% in test [2]; -0.55% in test [3]; -11% in test [4]; 15.5% in test [5]; 4.05% in test [6].
As for `CN(C)c1nc(=NCc2ccncc2)ss1`, the growth inhibition in test [1] was -38.2%; in test [2], 8.45%; in test [3], 2%; in test [4] it was -45.4%; in test [5] it was 5.85%; in test [6], -16.8%.
On to `CCOC(=O)c1ccc(-n2nc3nc(N)[nH]c(=O)c3n2)cc1`, for which the growth inhibition in test [1] is -17.8%; in test [2] it was -21.2%; in test [3], -4.35%; in test [4], -4.15%; in test [5], -52.9%; in test [6] it was -34.4%.
As to `COc1cc(CC2c3cccc(Oc4ccc(C)cc4)c3CCN2C)ccc1Oc1ccc(C)cc1` (stereo unspecified), the growth inhibition is 98% (active) in test [1]; 98.2% (active) in test [2]; 98.7% (active) in test [3]; 96.5% (active) in test [4]; 97.4% (active) in test [5]; 98% (active) in test [6].
On to `O=C(/C=C/c1ccncc1)c1ccccc1`, for which the growth inhibition in test [1] was 0.4%; in test [2], -9.3%; in test [3], -1.85%; in test [4], 11.9%; in test [5], -12.9%; in test [6], 1.75%.
As to `O=C1CSC2=NC3=C(CSC/C3=C\c3ccccc3)C(c3ccccc3)N12` (stereo unspecified), the growth inhibition was 14.4% in test [1]; 11.5% in test [2]; 21.2% in test [3]; 35.8% in test [4]; 21% in test [5]; -25.6% in test [6].
For `O=[N+]([O-])c1ccccc1N=N/C(Cc1ccccc1)=N\Nc1ccccc1`, the growth inhibition in test [1] was 10.8%; in test [2] it was 19.9%; in test [3], -8.25%; in test [4], 11.6%; in test [5] it was -12.6%; in test [6], -17.8%.
In the case of `O=C(NCc1ccncc1)Nc1ccc(Cc2ccc(NC(=O)NCc3ccncc3)cc2)cc1`, the growth inhibition was -8.05% in test [1]; -19.1% in test [2]; 0.2% in test [3]; 15.3% in test [4]; 3.5% in test [5]; 4.25% in test [6].
`CC(C)CC(NC(=O)C(CO)NC(=O)OCc1ccccc1)C(=O)NC(Cc1ccc(O)cc1)C(N)=O` (stereo not drawn) (Cbz-Ser-Leu-Tyr-NH2; configuration not given here): the growth inhibition was 47.5% in test [1]; -8.05% in test [2]; 27.6% in test [3]; 4.9% in test [4]; 3.95% in test [5]; 13.7% in test [6].
As for `Cc1ccccc1N(C)S(=O)(=O)c1ccccc1[N+](=O)[O-]`, the growth inhibition in test [1] was -12%; in test [2], -41.5%; in test [3] it was 8.45%; in test [4], -5.6%; in test [5], 20.2%; in test [6], -10.2%.
For the molecule `N#CC1CCCC(c2ccccc2)(C2CCCCC2)C1=O` (stereo unspecified), the growth inhibition is 7.4% in test [1]; 13.1% in test [2]; 10.2% in test [3]; 26.4% in test [4]; 2.85% in test [5]; -0.9% in test [6].
For `O=Cc1ccc(/C=C/C(=O)O)cc1`, the growth inhibition in test [1] was -1.55%; in test [2] it was -10.1%; in test [3] it was -4.85%; in test [4] it was 5.9%; in test [5] it was -8.55%; in test [6], 1.1%.
For `Cc1ccc2c(c1)sc(C)[n+]2CCO`, the growth inhibition in test [1] is -19.9%; in test [2], -19.5%; in test [3] it was -38.8%; in test [4] it was -5.65%; in test [5], -9.65%; in test [6], -18.4%.
Consider `C/C(=N\NC(=S)Nc1ccc(C(=O)O)cc1)c1nccc2ccccc12`, for which the growth inhibition in test [1] was 3.2%; in test [2] it was 1.1%; in test [3], 4.2%; in test [4] it was 28.9%; in test [5], 9.75%; in test [6] it was 7.25%.
Take `CN(C)c1ccc(C(Cc2ccccc2)C2NC(=S)NC2=O)cc1` (stereo unspecified): the growth inhibition was -6% in test [1]; -34.5% in test [2]; 11.2% in test [3]; 11.3% in test [4]; 7.7% in test [5]; -40.5% in test [6].
Take `COc1cc(C(=O)OCCOC(=O)c2ccc(O)c(OC)c2)ccc1O`: the growth inhibition is 45.4% in test [1]; 13.8% in test [2]; 25.4% in test [3]; -25.5% in test [4]; 51.7% in test [5]; 40.5% in test [6].
